# Measurements from PubChem BioAssay AID504397 (Broad Institute, 2011).
# Potency and affinity values are given separately. Values without a mark were called inactive. No rule for the calls is given here.
# Test: toxicity toward cultured mammalian cells – cell-based, plate reader, cherry-pick samples, cytotoxicity control, dose response (AID 504397)
# Settings: plate reader viability; series mostly up to 35 µM; activity change, negative = toxicity: at the top concentration
row,Compound,"activity change, negative = toxicity"
1,NC(=NCCCCCCN=C(N)/N=C(\N)Nc1ccc(Cl)cc1)/N=C(\N)Nc1ccc(Cl)cc1,-4.22%
2,Cc1ccc(/C=N/NC(=O)c2nnn(-c3nonc3N)c2C(C)C)o1,0.746%
3,CCCOc1ccc(-c2c(C(=O)N/N=C/c3cccs3)nnn2-c2nonc2N)cc1,2.41%
4,O=C(Nc1sc2c(c1C(=O)c1ccc(Cl)cc1)CCCC2)c1cccnc1,2.35%
5,Cc1ccc(NC(=O)CCc2ccc(S(=O)(=O)NC3CCCCC3)cc2)cc1,-8.11%
6,Nc1nonc1-n1nnc(C(=O)N/N=C/c2cccc(Cl)c2)c1CSc1ccc(Cl)cc1,6.15%
7,COc1ccc(-n2c(SCc3ccc([N+](=O)[O-])cc3)nnc2-c2ccc(C)cc2)cc1,4.62%
8,CN(C)CCN(C(=O)c1ccc2ccccc2c1)c1nc2ccc(Br)cc2s1,-8.5%
9,CN(C(=O)COC(=O)c1cc([N+](=O)[O-])ccc1Sc1ccccc1)C1CCS(=O)(=O)C1 (stereo unspecified),0.067%
10,CN1C(=O)/C(=C/c2cccc(Cl)c2)Sc2ccc(C(=O)N3CCOCC3)cc21,-6.29%
11,CCOc1cc(S(=O)(=O)N(Cc2ccccc2)Cc2ccccc2)c(OCC)cc1-n1cnnn1,1.55%
12,COC(=O)C1CCCN1S(=O)(=O)c1ccc2ccccc2c1 (stereo unspecified),-12%
13,COc1ccc(CN2CCN(C(c3ccc(F)cc3)c3ccc(F)cc3)CC2)c(OC)c1OC,6.9%
14,Cc1csc2nc(=O)c3ccccc3n12,4.49%
15,O=C(Nc1ccc(Cl)c([N+](=O)[O-])c1)C(Sc1ccccc1)c1ccccc1 (stereo unspecified),-3.51%
16,Nc1nnnn1/N=C/c1ccccc1OCc1ccc(Cl)cc1Cl,-5.67%

row,Compound,"activity change, negative = toxicity"
1,CC(C)c1c(C(=O)N/N=C/c2cccc3ccccc23)nnn1-c1nonc1N,-7.38%
2,O=c1c(-c2ccccc2)c(O)c2ccccc2n1-c1ccccc1,10.6%
3,O=C(c1cc(-c2ccccc2)nc2ccccc12)N1CCN(c2ccccn2)CC1,-3.93%
4,CS(=O)(=O)Nc1ccccc1C(=O)NC1CC2CCC1C2 (stereo unspecified),-0.112%
5,COc1cccc(-c2c(C(=O)N/N=C/c3sccc3C)nnn2-c2nonc2N)c1,0.939%
6,Cc1cccc(Nc2ccccc2C(=O)OCC(=O)N(C)C2CCS(=O)(=O)C2)c1C (stereo unspecified),-4.75%
7,CC1(c2ccc(OCC#N)cc2)C=C(c2ccc(OCC#N)cc2)n2nc(C(F)(F)F)nc2N1 (stereo unspecified),-5.82%
8,CN(C)S(=O)(=O)c1ccc(NC(=O)/C=C/c2ccccc2Cl)cc1,-5.34%
9,Cc1cccc(-c2nnc(SCc3ccc(C#N)cc3)n2Cc2ccco2)c1,-1.35%
10,CCOC(=O)c1cc(-c2ccccc2)sc1NC(=O)C(C)Sc1nnnn1C (stereo unspecified),7.59%
11,COc1cccc(/C=N/NC(=O)c2nnn(-c3nonc3N)c2C(C)C)c1OCc1ccc(F)cc1,-3.78%
12,CCn1cc(/C=C(\NC(=O)c2ccccc2F)C(=O)N2CCCC2)c2ccccc21,-7.83%
13,CCCCCCCCCCOC(=O)Cn1c(COc2ccccc2C)[n+](C)c2ccccc21,-7.84%
14,Cc1ccc(C(=O)c2c3ccc(C(F)(F)F)cc3nn2CCC(N)=O)cc1,1.73%
15,CC(=O)c1ccc(-c2ccc(C(=O)N3CCC(C(N)=O)CC3)o2)cc1,0.173%
